# Screening results from PubChem BioAssay.
# This excerpt belongs to a sample that is enriched for hits.
# Cycloheximide cs: counter-screen hit for Shiga toxin inhibitors, cycloheximide; cell reporter, cycloheximide protein synthesis inhibition counterscreen; max response, %; 12% of 300,000 active; in the data active = max response mostly above about 13%, no sharp cut-off; inactive = mostly below about 14%; note: read at 38.3 µM for the half of the compounds with a filed dose; 0% is about no effect
# Shiga inhibitor: Shiga toxin inhibition; 9.2% of 290,000 active; inhibition, % at 38.7 µM; Vero cells, Shiga toxin protein synthesis inhibition reporter; in the data active = inhibition mostly above about 28%, no sharp cut-off; inactive = mostly below about 43%; note: 0% is about no effect
# AmpC inh detg: inhibitors of E. coli AmpC beta-lactamase with detergent | Potency, µM (highest dose often 114 µM), for inactives: at the highest dose activity change, negative = inhibition, most hits filed as inhibitors | AID 485294 | P00811 | 0.041% of 370,000 active | AmpC hydrolysis of nitrocefin, absorbance 480 nm, 0.01% Triton;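 note: potency is the fitted concentration of half-maximal effect; 0% = no-compound wells and -100% = no-enzyme wells; nearly all actives have a fitted effect of over 25% in size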
# Target sequence (P00811 whole entry, looked up): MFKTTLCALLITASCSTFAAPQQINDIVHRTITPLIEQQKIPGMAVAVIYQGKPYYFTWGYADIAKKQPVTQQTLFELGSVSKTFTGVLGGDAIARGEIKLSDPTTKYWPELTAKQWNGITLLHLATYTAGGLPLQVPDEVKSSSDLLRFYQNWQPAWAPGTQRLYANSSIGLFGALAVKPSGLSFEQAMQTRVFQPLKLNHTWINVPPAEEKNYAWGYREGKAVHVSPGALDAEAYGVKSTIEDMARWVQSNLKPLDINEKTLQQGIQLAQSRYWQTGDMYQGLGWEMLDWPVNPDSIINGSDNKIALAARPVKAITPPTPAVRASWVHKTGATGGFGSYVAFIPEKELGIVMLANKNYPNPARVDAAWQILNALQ
#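 AmpC (5.3 nM in the dispensed reagent) in 20 mM phosphate pH 7.0 with 0.01% (detergent screen) or 0.0001% Triton X-100 was preincubated with compounds for 15 min at room temperature. Nitrocefin was then added from an 800 uM solution, and hydrolysis was followed at 480 nm.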
# NS1 inh: influenza NS1 inhibition; Potency, µM (series often up to 46.1 µM), inactives show at the highest dose activity, positive = more growth; 0.4% of 270,000 active; AID 2326; calls by dose curve; note: potency is the fitted concentration of half-maximal effect; actives are rising curves; nearly all actives have a fitted effect of over 50% in size
#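 Recovery from NS1-induced slow growth read by OD600 in budding yeast switched to galactose assay medium (pH 6.0, -URA) at 1:100 dilution. Compound 23 nl per well; the matching strain lacking NS1 serves as control.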
# AmpC no deterg: inhibitors of E. coli AmpC beta-lactamase without detergent | P00811 | AmpC nitrocefin hydrolysis, absorbance 480 nm, 0.0001% Triton | Potency, µM (highest dose often 57.1 µM), for the others: top-dose activity change, negative = inhibition, actives largely listed as inhibitors | 0.52% of 330,000 active | AID 485341;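 note: potency is the fitted concentration of half-maximal effect; plate controls were no compound for no effect and no enzyme for full effect; nearly all actives have a fitted effect of over 20% in size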
#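 AmpC (5.3 nM in the dispensed reagent) in 20 mM phosphate pH 7.0 with 0.01% (detergent screen) or 0.0001% Triton X-100 was preincubated with compounds for 15 min at room temperature. Nitrocefin was then added from an 800 uM solution, and hydrolysis was followed at 480 nm.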
# * hit, by the source's call; ? = inconclusive; · = no result shown; + = active, no number. Unless noted, calls come from the whole dose curve; as a rule, active = well fitted curve in the direction sought with a large enough effect; inconclusive = small, poorly fitted or top-dose-only effect, or another doubt; inactive = no such curve, though single readings can be large; an effect the other way counts as inactive or inconclusive.
SMILES,Cycloheximide cs,Shiga inhibitor,AmpC inh detg,NS1 inh,AmpC no deterg
c1ccc2nc3ccccc3nc2c1,7.1,44.5,?,-6.1%,-20.0%
O=C(CSc1nc2ncccc2[nH]1)Nc1cc(F)ccc1F,·,·,19.6%,·,·
O=C(Oc1ccc2ccccc2c1)c1ccco1,20.0*,33.3,-11.5%,-36.0%,-17.9%
Brc1ccc(Cn2c(-c3cncs3)nc3ccccc32)cc1,33.0*,94.3*,?,-4.6%,-16.6%
O=C(CSc1nnc2c3c4c(sc3ncn12)CCCC4)NCc1ccco1,-0.7,-6.7,?,-4.9%,-28.0%
CC(C)=CC(=O)Nc1nc2ccc([N+](=O)[O-])cc2s1,44.5*,55.1*,-7.8%,-3.9%,-4.6%
Cc1ccc(CCNC(=O)c2cccc(N3CCCC3=O)c2)cc1,21.6,66.0*,-6.4%,6.3%,-4.8%
CC(=O)Oc1oc(-c2ccccc2)nc1C=Nc1ccc(N(C)C)cc1,9.8,38.5,-2.8%,-5.3%,-24.0%
COc1ccc(NC2CCCN(C(=O)CCc3ccncc3)C2)cc1OC (stereo not given),45.0*,-11.8,7.7%,29.5%,35.6%
Cc1cccc(NS(=O)(=O)c2ccc(C(=O)NCC(c3ccco3)N(C)C)cc2)c1C (stereo not given),-2.5,-23.1,1.7%,1.0%,22.6%
c1ccc2c(c1)cnc1ccccc12,24.1*,29.4,?,-34.7%,-13.6%
COc1ccc2oc(-c3ccccc3)c(C(N)=O)c2c1,27.6*,33.8,?,-59.4%,-3.2%
Cc1ccc(O)c(NC(=O)c2ccccc2-c2ccccc2C(=O)O)c1,-1.1,·,-9.8%,2.6%,-13.8%
CNc1ncnc2c1ncn2[C@@H]1O[C@H](CO)[C@H](O)[C@H]1O,·,·,·,-6.9%,·
CCOC(=O)c1c(CCl)nc2ccccc2c1C,10.3,11.3,-1.5%,·,-0.5%
CC(=O)N1CCc2cc(S(=O)(=O)NC(C(=O)NCc3ccccc3)C(C)C)ccc21 (stereo not given),-3.5,1.0,-0.1%,-0.6%,?
COc1ccc(Cl)cc1NC(=O)C12CCC(C)(C(=O)O1)C2(C)C (stereo not given),-2.5,-3.9,-14.3%,-5.9%,14.5%
O=C(Nc1ccc(Oc2ccc3ccccc3c2)cc1)c1ccco1,7.0,46.7,-8.8%,-145.6%,21.4%
O=C(NNCc1ccc(O)cc1)c1ccccc1Cl,45.5*,38.8*,-8.7%,-0.4%,-6.0%
N#CCCCCn1c(-c2cncs2)nc2ccccc21,5.0,19.9,1.3%,-23.4%,-3.1%
O=C(CN1C(=O)CCC1=O)Nc1nc(-c2nc3ccccc3s2)cs1,25.0*,+,?,-17.4%,-17.8%
C/C(=N/NC(=O)c1cccc(N2CCCC2=O)c1)c1ccncc1,47.9*,55.1*,5.0%,0.2%,-7.5%
COc1ccc(OC)c(N)c1,-7.3,-13.8,-15.1%,10.8%,-1.7%
O=C(Cn1cc(SCc2cccc(Cl)c2)c2ccccc21)N1CCOCC1,48.5*,26.9,16.5%,2.8%,192.5%
COc1cc(C)ccc1OCCSc1nc2ccc(NC(=O)c3cccs3)cc2s1,·,·,6.1%,·,·
SMILES,Cycloheximide cs,Shiga inhibitor,AmpC inh detg,NS1 inh,AmpC no deterg
COc1ccc(/C=C2/C(=O)NC(=O)N(Cc3ccco3)C2=O)cc1,16.1,7.0,10.7%,15.0%,23.0%
COc1cc(OC)c(NC(=O)C2CCN(S(=O)(=O)c3ccc4c(c3)CC(C)N4C(C)=O)CC2)cc1Cl (stereo not given),17.1*,-4.1,-14.1%,7.1%,133.6%
O=C(NCc1ccccc1Cl)C(=O)NCC1OCCCN1S(=O)(=O)c1cccs1 (stereo not given),2.5,1.0,-7.4%,-0.1%,-33.9%
COc1cccc(CNC(=O)C(NS(=O)(=O)c2ccc3c(c2)CCN3C(C)=O)C(C)C)c1 (stereo not given),23.6*,29.4,-11.6%,-2.8%,26.4%
O=C(CN1C(=O)CCC1=O)Nc1nc(-c2ccc3ccccc3c2)cs1,40.1*,96.2*,4.1%,·,13.5%
Cc1[nH]c(=O)c(C#N)c(C)c1CCC(=O)NCc1ccc(Cl)cc1,4.8,21.0,-8.8%,4.1%,-12.2%
CCc1cc(C(=O)NNC(=S)NCC2CCCO2)cs1 (stereo not given),10.4,-5.0,-4.8%,5.4%,-11.8%
O=P(O)(O)c1ccccc1OCCOCCOCCOCCOc1ccccc1P(=O)(O)O,42.1*,46.9,?,·,-20.2%
Cn1c(SCC(N)=O)nnc1-c1ccc(C(C)(C)C)cc1,16.6*,13.7,6.5%,0.7%,-25.9%
C(=C\c1ccccc1)/CSc1nc2ncccc2[nH]1,25.2*,53.3*,-4.4%,-32.5%,-41.2%
CN(CC1COc2ccccc2O1)C(=S)NC1CCCCC1 (stereo not given),24.8*,59.5*,-8.4%,-8.4%,-2.6%
CC1CCc2sc(C(=O)NC(C)C3CCCO3)cc2C1 (stereo not given),39.5*,87.5*,-10.9%,10.4%,13.7%
CCCCN(C)CCCNC(=O)c1cccc(N2CCCC2=O)c1,3.4,-11.2,-3.0%,-4.8%,-16.0%
Cc1ccc(C(=O)COC(=O)c2ccc(Br)o2)cc1C,40.3*,62.7*,?,-10.2%,-31.1%
O=C(COC(=O)c1ccco1)c1ccc2ccccc2c1,55.9*,123.7,5.5%,1.9%,-22.6%
COc1ccc(-c2cc(C(=O)NC(C)C)no2)cc1,26.6,58.5*,?,-14.5%,-4.8%
COc1ccc2nc(N3C(=O)CNC3=S)sc2c1,51.3*,49.8,0.0%,-59.3%,-44.2%
COc1ccc(N2CCCC2)c(NC(=O)c2ccc([N+](=O)[O-])o2)c1,-1.5,-3.2,6.3%,-15.5%,11.7%
Cc1cc(/C=C2\C(=O)NC(=O)N(Cc3ccco3)C2=O)c(C)n1-c1ccc(O)cc1,17.4*,14.8,1.2%,1.7%,-35.6%
Cc1ccc(C)n1-c1cccc(C(=O)Nc2ccccc2)c1,17.5*,36.7,-0.2%,10.3%,-43.2%
COc1ccc(-c2cc(C(=O)NC3CCCC3)no2)cc1,18.1*,93.4*,3.0%,-8.3%,-21.2%
O=C(c1ccc2c(Cl)c3c(nc2c1)CCCC3)N1CCN(c2ccccc2F)CC1,·,·,9.8%,·,·
Nc1nc(SCc2ccc(Br)cc2)n[nH]1,26.8*,52.8*,4.1%,2.5%,-10.5%
O=C(NC(=S)Nc1ccccc1[N+](=O)[O-])c1ccccc1Cl,47.8*,125.2*,-8.7%,-3.3%,-24.6%
O=C(Nc1ccc(N2CCCCC2)cc1)c1ccc([N+](=O)[O-])o1,35.0*,103.9*,-4.8%,-31.9%,-24.0%
Clc1ccc(OCCCc2nc(-c3ccncc3)no2)c(Cl)c1,16.0,15.6,3.1%,-187.2%,43.3%
CCOc1ccc(NC(=S)NC(=O)c2c(Cl)c(C)nn2C)c([N+](=O)[O-])c1,0.9,3.4,1.1%,4.6%,-8.9%
c1ccc(Oc2cnc3ccccc3n2)cc1,21.4,35.3,3.4%,0.3%,-14.2%
